This is an account of results in ChEMBL document CHEMBL1961873, “Compounds: GSK PKIS; Assays: Nanosyn kinase panel” (2012).

The target of assay [1] is RAF proto-oncogene serine/threonine-protein kinase (Homo sapiens) (UniProt P04049). As to conditions: at 1 µM.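 Also: values are the mean percent inhibition of CRAF.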
Assay [2] has as its target T1, Interleukin-1 receptor-associated kinase 4 (Homo sapiens) (UniProt Q9NWZ3).
T1 sequence (whole entry): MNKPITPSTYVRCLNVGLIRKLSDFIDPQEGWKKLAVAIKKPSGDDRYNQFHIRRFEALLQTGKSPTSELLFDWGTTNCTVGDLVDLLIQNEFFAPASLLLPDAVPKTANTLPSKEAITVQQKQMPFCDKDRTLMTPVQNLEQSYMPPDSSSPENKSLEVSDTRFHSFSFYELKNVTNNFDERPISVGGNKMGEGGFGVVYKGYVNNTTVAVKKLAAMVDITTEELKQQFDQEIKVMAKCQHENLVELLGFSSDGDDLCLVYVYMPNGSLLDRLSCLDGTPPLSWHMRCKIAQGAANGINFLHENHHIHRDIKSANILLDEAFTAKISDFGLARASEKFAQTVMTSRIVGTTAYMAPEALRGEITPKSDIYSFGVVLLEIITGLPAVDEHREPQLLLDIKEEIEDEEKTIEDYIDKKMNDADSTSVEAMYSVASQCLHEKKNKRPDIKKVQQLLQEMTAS
As to conditions: at 0.1 µM.

Assay [3] concerns the target T1, Interleukin-1 receptor-associated kinase 4 (Homo sapiens). As to conditions: at 1 µM.
For assay [4], the target named is Leucine-rich repeat serine/threonine-protein kinase 2 (Homo sapiens) (UniProt Q5S007). The conditions noted are these: at 0.1 µM.
Assay [5] shares this target. The conditions noted are these: at 1 µM.
Assay [6] relates to Leucine-rich repeat serine/threonine-protein kinase 2 (Homo sapiens), Q5S007 [G2019S]. As to conditions: at 0.1 µM.
For assay [7] the test system is unchanged. As to conditions: at 1 µM.

Sequence of Leucine-rich repeat serine/threonine-protein kinase 2 (Homo sapiens) (Q5S007 whole entry): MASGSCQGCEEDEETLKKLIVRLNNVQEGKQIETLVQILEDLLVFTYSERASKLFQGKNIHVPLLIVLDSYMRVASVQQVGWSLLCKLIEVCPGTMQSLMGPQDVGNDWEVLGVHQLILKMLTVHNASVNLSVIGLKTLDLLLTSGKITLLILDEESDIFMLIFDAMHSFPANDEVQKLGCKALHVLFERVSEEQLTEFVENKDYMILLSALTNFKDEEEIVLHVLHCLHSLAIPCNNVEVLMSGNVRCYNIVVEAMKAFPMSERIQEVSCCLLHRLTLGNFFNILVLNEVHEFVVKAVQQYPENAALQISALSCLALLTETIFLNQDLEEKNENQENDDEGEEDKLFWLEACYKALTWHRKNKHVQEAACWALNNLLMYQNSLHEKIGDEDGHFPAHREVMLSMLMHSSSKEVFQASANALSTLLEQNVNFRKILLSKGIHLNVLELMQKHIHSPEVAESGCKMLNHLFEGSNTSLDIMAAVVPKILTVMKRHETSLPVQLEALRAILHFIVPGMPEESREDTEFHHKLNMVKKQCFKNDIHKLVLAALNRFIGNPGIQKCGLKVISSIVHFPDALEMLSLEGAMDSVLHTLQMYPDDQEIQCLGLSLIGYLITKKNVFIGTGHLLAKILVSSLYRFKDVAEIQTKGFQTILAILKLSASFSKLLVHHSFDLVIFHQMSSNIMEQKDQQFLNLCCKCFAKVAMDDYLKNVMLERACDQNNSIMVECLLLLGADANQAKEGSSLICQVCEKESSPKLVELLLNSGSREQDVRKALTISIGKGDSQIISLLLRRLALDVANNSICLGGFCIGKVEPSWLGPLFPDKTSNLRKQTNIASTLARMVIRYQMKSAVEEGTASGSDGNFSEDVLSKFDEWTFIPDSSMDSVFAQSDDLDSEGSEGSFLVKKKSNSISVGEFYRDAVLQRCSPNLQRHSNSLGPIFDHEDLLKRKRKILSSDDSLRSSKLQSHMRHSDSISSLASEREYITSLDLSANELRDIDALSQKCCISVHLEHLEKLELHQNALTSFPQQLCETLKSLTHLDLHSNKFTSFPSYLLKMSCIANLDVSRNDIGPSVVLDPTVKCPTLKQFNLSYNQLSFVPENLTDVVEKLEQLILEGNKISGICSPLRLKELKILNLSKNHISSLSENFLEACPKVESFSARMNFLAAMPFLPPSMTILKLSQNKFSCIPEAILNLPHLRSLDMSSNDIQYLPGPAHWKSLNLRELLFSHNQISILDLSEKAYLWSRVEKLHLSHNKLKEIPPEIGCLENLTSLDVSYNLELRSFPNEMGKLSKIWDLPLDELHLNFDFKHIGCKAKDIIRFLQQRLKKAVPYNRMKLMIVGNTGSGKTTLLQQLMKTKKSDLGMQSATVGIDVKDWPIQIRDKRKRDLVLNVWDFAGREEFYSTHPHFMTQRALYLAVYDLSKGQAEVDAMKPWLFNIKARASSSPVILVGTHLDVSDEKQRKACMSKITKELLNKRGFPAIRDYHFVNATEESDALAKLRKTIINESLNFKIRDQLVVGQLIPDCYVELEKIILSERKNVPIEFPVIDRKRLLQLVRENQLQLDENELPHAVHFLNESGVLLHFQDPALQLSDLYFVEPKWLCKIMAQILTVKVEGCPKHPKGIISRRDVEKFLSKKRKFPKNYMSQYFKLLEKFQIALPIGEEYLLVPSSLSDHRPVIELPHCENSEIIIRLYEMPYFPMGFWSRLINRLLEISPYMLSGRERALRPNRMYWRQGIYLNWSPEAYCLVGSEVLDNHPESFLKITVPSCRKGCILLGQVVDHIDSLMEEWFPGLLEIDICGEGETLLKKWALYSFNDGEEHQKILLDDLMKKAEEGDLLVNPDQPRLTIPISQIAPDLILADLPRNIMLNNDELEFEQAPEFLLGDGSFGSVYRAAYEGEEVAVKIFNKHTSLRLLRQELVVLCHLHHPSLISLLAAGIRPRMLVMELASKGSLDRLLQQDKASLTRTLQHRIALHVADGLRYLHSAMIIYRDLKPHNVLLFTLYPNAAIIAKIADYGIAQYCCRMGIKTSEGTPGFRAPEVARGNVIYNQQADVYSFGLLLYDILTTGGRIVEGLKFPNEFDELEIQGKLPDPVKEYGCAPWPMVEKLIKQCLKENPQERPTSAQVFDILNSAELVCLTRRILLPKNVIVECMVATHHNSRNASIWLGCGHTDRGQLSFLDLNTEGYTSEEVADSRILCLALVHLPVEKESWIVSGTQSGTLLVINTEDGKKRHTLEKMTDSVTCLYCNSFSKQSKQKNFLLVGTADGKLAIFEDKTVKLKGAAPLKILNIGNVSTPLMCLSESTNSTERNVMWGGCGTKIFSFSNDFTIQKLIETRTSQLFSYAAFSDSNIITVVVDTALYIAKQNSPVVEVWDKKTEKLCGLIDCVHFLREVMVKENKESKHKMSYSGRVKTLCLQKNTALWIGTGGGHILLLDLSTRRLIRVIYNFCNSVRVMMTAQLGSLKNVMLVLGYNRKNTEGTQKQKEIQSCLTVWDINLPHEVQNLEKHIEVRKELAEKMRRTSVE
Sequence of Leucine-rich repeat serine/threonine-protein kinase 2 (Homo sapiens), Q5S007 [G2019S] (Q5S007 whole entry G2019S): as the sequence (Q5S007 whole entry) above, with G2019S counted along it
Sequence of RAF proto-oncogene serine/threonine-protein kinase (Homo sapiens) (P04049 whole entry): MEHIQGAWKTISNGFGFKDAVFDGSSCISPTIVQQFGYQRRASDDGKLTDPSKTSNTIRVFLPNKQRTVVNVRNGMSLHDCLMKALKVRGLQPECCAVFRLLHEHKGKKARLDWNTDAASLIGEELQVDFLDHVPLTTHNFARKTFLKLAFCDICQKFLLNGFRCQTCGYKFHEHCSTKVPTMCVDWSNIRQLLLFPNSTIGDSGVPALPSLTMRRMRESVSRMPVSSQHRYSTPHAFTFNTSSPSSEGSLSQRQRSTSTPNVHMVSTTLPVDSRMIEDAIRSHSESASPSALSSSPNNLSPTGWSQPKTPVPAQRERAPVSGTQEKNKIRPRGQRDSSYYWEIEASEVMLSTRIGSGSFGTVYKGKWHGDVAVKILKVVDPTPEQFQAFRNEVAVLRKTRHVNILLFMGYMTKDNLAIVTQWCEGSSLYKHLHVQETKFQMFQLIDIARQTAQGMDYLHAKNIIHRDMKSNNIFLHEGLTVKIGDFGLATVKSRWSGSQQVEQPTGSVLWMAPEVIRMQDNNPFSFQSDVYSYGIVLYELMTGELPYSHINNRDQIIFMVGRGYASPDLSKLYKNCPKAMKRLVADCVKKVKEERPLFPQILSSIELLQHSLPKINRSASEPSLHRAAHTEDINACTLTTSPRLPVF

In the case of `CCS(=O)(=O)c1ccc(OC)c(Nc2ncc(-c3ccccc3Cl)o2)c1`, the inhibition is -2.68% in assay [1]; -1.05% in assay [2]; 3.5% in assay [3]; 2.06% in assay [4]; 10.3% in assay [5]; 1.06% in assay [6]. Also, the inhibition in assay [7] was determined as 13.4%.
As to `O=C(Nc1ccc(Oc2ccc3[nH]c(NC(=O)c4ccccc4)nc3c2)cc1)Nc1cc(C(F)(F)F)ccc1F`, the inhibition in assay [1] is 17.9%; in assay [2], -1.64%; in assay [3], 2.09%; in assay [4] it was 13%; in assay [5] it was 18.4%; in assay [6] it was 6.22%. In addition, the inhibition in assay [7] is 36.1%.
Regarding `CS(=O)(=O)CCNCc1ccc(-c2ccc3ncnc(Nc4ccc(OCc5ccccc5)c(Br)c4)c3c2)o1`, the inhibition in assay [1] was 3.63%; in assay [2], 0.92%; in assay [3], 1.52%; in assay [4], -4.59%; in assay [5], -6.11%; in assay [6], -1.19%. In assay [7], the inhibition is -0.13%.
Turning to `O=C1NC(=O)C(c2cccc(Cl)c2)=C1Nc1ccc(Cl)c(C(=O)O)c1`, the inhibition amounted to 17.7% in assay [1]; 3.69% in assay [2]; 1.5% in assay [3]; 2.15% in assay [4]; 4.76% in assay [5]; 3.36% in assay [6]. The inhibition in assay [7] stood at 7.81%.
In the case of `CCN(CC)Cc1ccc(Nc2nccc(-c3cnn4ncccc34)n2)cc1`, the inhibition in assay [1] was 1.56%; in assay [2], 1.17%; in assay [3], 3.85%; in assay [4], -6.19%; in assay [5] it was 8.65%; in assay [6], 0.1%. Further, in assay [7], the inhibition amounted to 19%.
Turning to `Fc1ccc(-c2ncn(CCCN3CCOCC3)c2-c2ccncc2)cc1`, the inhibition is -5.69% in assay [1]; 3.04% in assay [2]; -0.71% in assay [3]; 0.7% in assay [4]; 3.28% in assay [5]; 1.27% in assay [6]. Also, the inhibition in assay [7] stood at 4.28%.
In the case of `C/C(Nc1ccc(S(N)(=O)=O)cc1)=C1/C(=O)Nc2ccccc21`, the inhibition in assay [1] is -3.52%; in assay [2] it was 2.06%; in assay [3] it was 0.3%; in assay [4] it was 3.27%; in assay [5] it was 18.4%; in assay [6], 11.4%. In assay [7], the inhibition came out at 47.1%.
In the case of `O=C(Nc1n[nH]c2cc(-c3ccccc3)ccc12)C1CC1`, the inhibition in assay [1] amounted to 1.41%; in assay [2], 2.36%; in assay [3], 2.04%; in assay [4], 2.57%; in assay [5], 6.05%; in assay [6] it was 3.85%. Further, the inhibition in assay [7] stood at 7.95%.
`NC(=O)c1ccc(Oc2nccc(-c3c(-c4ccc(F)cc4)ncn3C3CCNCC3)n2)cc1`: the inhibition in assay [1] is 0.88%; in assay [2] it was 2.75%; in assay [3] it was 3.85%; in assay [4] it was 0.29%; in assay [5], 5.49%; in assay [6] it was 3.7%. The inhibition in assay [7] is 7.46%.
On to `Fc1ccc(-c2nc3n(c2-c2ccncc2)CCS3)cc1`, for which the inhibition is -0.15% in assay [1]; 3.38% in assay [2]; 2.37% in assay [3]; -3.58% in assay [4]; -3.17% in assay [5]; -0.21% in assay [6]. For the same compound, in assay [7], the inhibition was -0.63%.
Turning to `CN(c1ccc(NC(=O)Nc2c(Cl)cccc2Cl)cc1)c1ccnc(Nc2cccc(CS(C)(=O)=O)c2)n1`, the inhibition came to 1.82% in assay [1]; 0.17% in assay [2]; 1.26% in assay [3]; 12.2% in assay [4]; 15.4% in assay [5]; 9.38% in assay [6]. In addition, the inhibition in assay [7] was 20.4%.
With `COc1cc(Nc2ncc3c(C)nc(-c4cccc(C(F)(F)F)c4)n3n2)cc(OC)c1OC`, the inhibition was -2.3% in assay [1]; -2.83% in assay [2]; 1.37% in assay [3]; 8.04% in assay [4]; 17.4% in assay [5]; 11.1% in assay [6]. Further, the inhibition in assay [7] worked out at 39.6%.
Turning to `COc1ccc2ncn(-c3cc(O[C@H](C)c4ccccc4Cl)c(C(N)=O)s3)c2c1`, the inhibition was 0.5% in assay [1]; 1.46% in assay [2]; 1.82% in assay [3]; -2.19% in assay [4]; 9.87% in assay [5]; 2.01% in assay [6]. Further, in assay [7], the inhibition was determined as 20.2%.
With `C[C@@H](Oc1cc(-n2cnc3ccc(OC4CCN(C)CC4)cc32)sc1C(N)=O)c1ccccc1Cl`, the inhibition in assay [1] was 0.92%; in assay [2] it was 1.54%; in assay [3] it was 3.69%; in assay [4] it was -3.8%; in assay [5] it was 6.57%; in assay [6], -1.8%. The inhibition in assay [7] was 13.5%.
As to `Cc1ccc(C(=O)NC2CCC2)cc1-c1ccc(C(=O)NCC2CC2)cc1`, the inhibition is -1.36% in assay [1]; 3.77% in assay [2]; 1.51% in assay [3]; 2.63% in assay [4]; 2.18% in assay [5]; 2.78% in assay [6]. For the same compound, the inhibition in assay [7] came to 5.64%.
Take `Cc1nnc(-c2ccc(C)c(-c3ccc(C(=O)NCc4ccc(Cl)cc4)cc3)c2)o1`: the inhibition was -0.47% in assay [1]; 4.09% in assay [2]; 2.12% in assay [3]; -4.32% in assay [4]; -3.04% in assay [5]; -2.08% in assay [6]. Besides, the inhibition in assay [7] is -4%.
As for `FC(F)(F)c1cccc(Nc2nccc(-c3cnn4nc(-c5ccccc5)ccc34)n2)c1`, the inhibition in assay [1] is -0.15%; in assay [2] it was 0.01%; in assay [3] it was 0.27%; in assay [4], 2%; in assay [5], -0.41%; in assay [6], 2.35%. Further, the inhibition in assay [7] was 4.67%.

The term inhibition denotes the drop in the measured response relative to a control, in per cent.
